Results from the supplement of paper PMC7411054.
Structures can show the parent of a compound that is named as a salt.

Experiments:
Test in all cases: lowest phenotypically active concentration; higher = less potent
Settings in all cases: treatment time: 24 h
[1] = test system: HepG2-ACTB-RAB5A
How it was run: (§1)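 Fifteen reporter lines derived from A549, HepG2 and WPMY1 cells by gene editing, carrying BFP for segmentation plus GFP and RFP/FusionRed markers, were exposed to 0.3, 1, 3 or 9 µM for 24 h in four wells each and imaged live. Live-cell features from each well were normalised to solvent control wells. A well set counted as deviating when ≥3 of 4 wells lay beyond the 95th percentile of control Euclidean distances, and as reproducible when the median replicate Pearson correlation exceeded the 95th percentile of non-replicates. Phenotypic activity was assigned only when both criteria were met.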

[2] = test system: HepG2-CANX-COX4
How it was run: as §1

[3] = test system: HepG2-GM130-SQSTM1
How it was run: as §1

[4] = test system: HepG2-TP53BP1-CLTA
How it was run: as §1

[5] = test system: HepG2-TUBA1B-RELA
How it was run: as §1

[6] = test system: WPMY1-ACTB-RAB5A
How it was run: as §1

[7] = test system: WPMY1-CANX-COX4
How it was run: as §1

[8] = test system: WPMY1-GM130-SQSTM1
How it was run: as §1

[9] = test system: WPMY1-TP53BP1-CLTA
How it was run: as §1

[10] = test system: WPMY1-TUBA1B-RELA
How it was run: as §1

Measured: lowest phenotypically active concentration

Cc1c[nH]c2nccc(Oc3c(F)cc(Nc4cc(Cl)nc(N)n4)cc3F)c12
1 µM: [9]
≤ 0.3 µM: all other assays above

COc1cc2nc(-c3cc(F)ccc3O)nc(N[C@@H]3CNC[C@H]3C(C)(C)O)c2cc1OC
1 µM: all assays above

CN1CCN(c2ccc(OC(F)(F)F)c(Nc3ncc4c(n3)-c3c(c(C(N)=O)nn3CCO)CC4)c2)CC1
1 µM: [7] | [8]
≤ 0.3 µM: all other assays above

COc1ccc(-c2cc3c(C)nc(N)nc3n([C@H]3CC[C@H](OCCO)CC3)c2=O)cn1
≤ 0.3 µM: all assays above

O=C(Nc1cccc(Cl)c1)Nc1ncc(CCNc2ncnc3ccsc23)s1 [SNS 314 mesylate]
≤ 0.3 µM: all assays above

CO[C@H]1C[C@@H]2CC[C@@H](C)[C@@](O)(O2)C(=O)C(=O)N2CCCC[C@H]2C(=O)O[C@H]([C@H](C)C[C@@H]2CC[C@@H](OC(=O)C(C)(CO)CO)[C@H](OC)C2)CC(=O)[C@H](C)C=C(C)[C@@H](O)[C@@H](OC)C(=O)[C@H](C)C[C@H](C)C=CC=CC=C1C [Temsirolimus]
1 µM: [2] | [5]
3 µM: [10]
≤ 0.3 µM: all other assays above

CC(=C/[C@@H](C)C(=O)c1ccc(N(C)C)cc1)/C=C/C(=O)NO [Trichostatin A]
≤ 0.3 µM: all assays above

C[C@@H](N)[C@H]1CC[C@H](C(=O)Nc2ccncc2)CC1
9 µM: [9]
3 µM: [1] | [5]
1 µM: all other assays above

Nc1nc(S)c2[nH]cnc2n1 [thioguanine]
9 µM: [1] | [9] | [10]
1 µM: all other assays above

COc1cc(N2CCN(C)CC2)ccc1Nc1nccc(-c2cn(C)c3cnccc23)n1
3 µM: [1]
≤ 0.3 µM: [7]
1 µM: all other assays above

CNC(=O)c1ccccc1Sc1ccc2c(/C=C/c3ccccn3)n[nH]c2c1 [Axitinib]
9 µM: [6] | [7]
3 µM: all other assays above

COc1ccc(N(C)c2nc(C)nc3ccccc23)cc1 [MPC 6827 hydrochloride]
≤ 0.3 µM: all assays above

CN1CC[C@H](c2c(O)cc(O)c3c(=O)cc(-c4ccccc4Cl)oc23)[C@H](O)C1 [Flavopiridol hydrochloride]
≤ 0.3 µM: all assays above

CC(=O)c1c(C)c2cnc(Nc3ccc(N4CCNCC4)cn3)nc2n(C2CCCC2)c1=O
3 µM: [7]
9 µM: [6] | [8] | [9] | [10]
≤ 0.3 µM: all other assays above

CCNC(=O)c1noc(-c2cc(C(C)C)c(O)cc2O)c1-c1ccc(CN2CCOCC2)cc1
≤ 0.3 µM: all assays above

COc1cc(C(=O)NC2CCN(C)CC2)c(F)cc1Nc1ncc2c(n1)N(C1CCCC1)CC(F)(F)C(=O)N2C [TAK 960 hydrochloride]
1 µM: [7]
≤ 0.3 µM: all other assays above

CC(C)NCCCn1c(Sc2cc3c(cc2I)OCO3)nc2c(N)ncnc21
≤ 0.3 µM: all assays above

CCC1(O)CC2CN(CCc3c([nH]c4ccccc34)C(C(=O)OC)(c3cc4c(cc3OC)N(C)C3C(O)(C(=O)OC)C(OC(C)=O)C5(CC)C=CCN6CCC43C65)C2)C1 (stereo not given) [Vinblastine sulfate]
1 µM: [4]
≤ 0.3 µM: all other assays above

O=C1Nc2ccc(F)cc2C1=C1Nc2ccccc2C1=NO [5'-Fluoroindirubinoxime]
≤ 0.3 µM: [1] | [2] | [7] | [9]
1 µM: all other assays above

CS(=O)(=O)c1cccc(CNc2nc(Nc3ccc4c(c3)CCC(=O)N4)ncc2C(F)(F)F)c1
3 µM: [3] | [7] | [8] | [10]
1 µM: all other assays above

CC(=O)O[C@H]1C(=O)[C@@]2(C)[C@H]([C@H](OC(=O)c3ccccc3)[C@]3(O)C[C@H](OC(=O)[C@H](O)[C@@H](NC(=O)c4ccccc4)c4ccccc4)C(C)=C1C3(C)C)[C@]1(OC(C)=O)CO[C@@H]1C[C@@H]2O [paclitaxel]
9 µM: [7]
≤ 0.3 µM: all other assays above

O=C1Cc2c([nH]c3ccc(Br)cc23)-c2ccccc2N1 [Kenpaullone]
3 µM: [1] | [3] | [4] | [10]
1 µM: all other assays above

Oc1ccc(-c2nc(-c3ccc(F)cc3)c(-c3ccncc3)[nH]2)cc1
1 µM: [2] | [4]
≤ 0.3 µM: [3]
9 µM: [6] | [7] | [9]
3 µM: all other assays above
